Screening results from PubChem.
An excerpt weighted towards active compounds, which were near 3.6% of everything screened.
mHTT-CaM PPI inh: mHTT-calmodulin interaction abrogation; AlphaScreen His-mHTT/GST-CaM binding, luminescence; 190,000 tested, 3.6% active; P42858; inhibition, % at 15 µM
Pf apPOL block: Pf-apPOL DNA polymerase inhibition; Recombinant Pf-apPOL, molecular beacon fluorescence, 1.5 h; inhibition, % at 10 µM; 210,000 tested, 0.25% active
A number is an active result; n = inactive; x = no result shown. Cut-off read from the data, not from the text of the source: active = inhibition above about 50%; inactive = the rest.

SMILES	mHTT-CaM PPI inh	Pf apPOL block
CC(C)C1C(=O)N(Cc2cn(CCC3OCCCO3)nn2)CCS(=O)(=O)N1Cc1ccc(-c2cccc(N(C)C)c2)cc1 (centres undefined)	61.1	n
Cc1ccccc1NC(=O)c1cc(S(=O)(=O)N2CCCC2)ccc1Cl	n	n
COc1ccc(N2COc3ccc4c(c3C2)OC(=Cc2ccc(OC)c(OC)c2OC)C4=O)cc1	81.1	n
Cc1ccc(S(=O)(=O)c2ccc(Cl)cc2)cc1S(=O)(=O)Nc1ccc(C(=O)O)cc1	n	n
Cc1ccc(Nc2c(-c3nc(C)no3)cnc3nc(C)ccc23)cc1	n	n
CN1CCN(Cc2c(O)ccc3c(-c4cc5cc(Br)ccc5oc4=O)cc(=O)oc23)CC1	n	n
Cc1ccc(F)cc1S(=O)(=O)N1CCC2(C1)C(=O)Nc1ccccc12 (centres undefined)	n	n
COc1ccc(C(O)c2cc(C(F)(F)F)cc(C(F)(F)F)c2)cc1OC (centres undefined)	x	n
COCCN=C1Nc2ccccc2NC12CCCN(S(=O)(=O)c1cccs1)C2 (centres undefined)	n	n
COc1ccc(OC)c(C2Nc3ccc4ncccc4c3C3=C2C(=O)CC(C)(C)C3)c1 (centres undefined)	n	n
OCCNc1nc(NCCc2cccs2)nc2c1cnn2-c1ccc(F)cc1	56.4	n
COc1cc(/C=C/c2ccc3cccc(O)c3n2)cc([N+](=O)[O-])c1O	93	n
Cc1cccc(NC2=C(N3CCOCC3)C(=O)c3ccccc3C2=O)c1	n	n
Clc1ccc(Cn2cnc3ccccc32)cc1Cl	52	n
Nc1c(C(=O)Nc2nccs2)sc2nc3c(cc12)CCCCC3	64	n
CCN(C)C(=O)CCc1nnc(-c2ccc(C)c(Cl)c2)[nH]c1=O	n	n
COc1ccc(-n2c(CCC(=O)O)ccc2-c2cccs2)c(OC)c1	55	n
COc1cccc(C2=COC3(CCCN(C(=O)C4CCCCC4)C3)C2)c1 (centres undefined)	n	n
CC1(C)CC(=O)C=C(SCC(=O)Nc2ccc(Cl)cc2)S1	x	n
COC(=O)COc1ccc2c(C)cc(=O)oc2c1	n	n
COc1ccc(/C=C2/SC(N3CCC(C)CC3)=NC2=O)c(OC)c1	58	n
c1cnc2c(c1)ccc1cccnc12	x	n
CCCN(C(=O)c1coc(=O)c2ccccc12)c1ccc(CC)cc1	n	n
CC(=O)Nc1ccc(C(=O)NCc2cccc(F)c2)c(N2CCCCC2)c1	65	n
Cn1cc2c3c(cccc31)CN(C(=O)Cc1cccs1)CC2	n	n
SMILES	mHTT-CaM PPI inh	Pf apPOL block
COc1ccc(C2CC(=O)Oc3c(C(CCN4CCOCC4)c4cc(OC)c(OC)c(OC)c4)c(OC)cc(OC)c32)cc1 (centres undefined)	n	n
O=C(O)c1ccc(-n2c(/C=C/c3ccc([N+](=O)[O-])cc3)nc3ccccc3c2=O)cc1	n	n
CCCc1nc(C)c2c(n1)N(CCN1CCCC1)C(=O)CC2	n	n
COc1cccc(C(=O)Nc2ccccc2C2CC2)c1	n	n
OCCOCCNc1ncnc2c1c(-c1ccccc1)cn2-c1cccc(Cl)c1	54	n
O=C(c1ccc(Cl)cc1)c1cn[nH]c1-c1ccccc1O	95	n
Cc1cc(-c2nnc(NC(=O)C(C)(C)Oc3ccc(Cl)cc3)o2)c(C)o1	98	n
CC1=CC(=C2C(=O)NC(=O)NC2=O)C=C(C)N1Cc1ccccc1	n	n
O=C(O)c1cc(Cl)c(Cl)cc1C(=O)Nc1cccnc1	n	55
CCCCN(Cc1ccccc1)Cc1ccc([N+](=O)[O-])cc1	n	n
COc1ccc(OC)c(C2C=C(Nc3ccccc3)C(=O)N2c2ccccc2)c1 (centres undefined)	n	n
COc1ccc(C(/C=C2\N(C)c3ccccc3C2(C)C)C[N+](=O)[O-])cc1 (centres undefined)	n	n
COCCn1c(C2CCN(C(=O)Cc3cccc(C)c3)C2)nc2ccncc21 (centres undefined)	n	n
CN(C)c1ccc(C(=O)N2CCCC(c3ccnc(Nc4ccc(F)cc4)n3)C2)cc1 (centres undefined)	88.3	n
Cc1cc(NC(=O)c2ccc(S(=O)(=O)N(C)C)o2)no1	n	n
COc1cccc(-c2oncc2CN2CCN(c3ccccc3)CC2)c1	n	n
CCc1cc(C2CCCN2C(=O)Cc2cccc(Cl)c2)on1 (centres undefined)	n	n
O=C(Nc1ccc(Cl)cc1F)c1c(F)c(F)c(F)c(F)c1F	n	n
O=S(=O)(c1ccc(F)cc1Cl)N1CCCn2nc(-c3cccnc3)cc2C1	n	n
O=C1S/C(=C\c2ccc(O)cc2)C(=O)N1c1ccc(O)cc1	55	n
Brc1ccc(C=Nc2c(-c3ccco3)nc3ccccn23)cc1	n	n
N#C/C(=C\c1ccc(O)c(O)c1)c1nc(-c2cccc([N+](=O)[O-])c2)cs1	66	n
O=C(C=NNc1ccccc1)Nc1ccccc1C(=O)O	x	88
COc1cc(/C=C2/C(=O)N(c3cccc(Br)c3)N=C2C)cc(OC)c1O	88	n
CCOc1ccc(NC(=O)CN(c2cc(C)ccc2OC)S(C)(=O)=O)cc1	n	n
SMILES	mHTT-CaM PPI inh	Pf apPOL block
O=C(Nc1ccccc1)N1CCn2cccc2C1Cc1ccccc1 (centres undefined)	n	n
Cc1ccc2ncn(C3CCN(C(=O)C(C)Oc4ccccc4)CC3)c2c1 (centres undefined)	n	n
COC(=O)Nc1ncc(CN2CCOCC2)s1	n	x
Cc1[nH]c2ccccc2c1C(Nc1cccc(C(F)(F)F)c1)c1cccnc1 (centres undefined)	n	n
O=[N+]([O-])c1cc(Nc2ccccc2)c(C=Nc2ccccc2)c([N+](=O)[O-])c1	51.0	n
COc1ccc2nc(NC(=O)C3CC(=O)N(c4cccc(NC(C)=O)c4)C3)sc2c1 (centres undefined)	n	n
COc1cc(/C=C2/SC(c3ccccc3)=NC2=O)cc(Br)c1O	96	n
COc1cccc(C(NC(=O)c2ccccc2)c2ccc3cccnc3c2O)c1 (centres undefined)	100.0	n
Cc1sc2ccn(C)c(=O)c2c1C(=O)N1CCN(c2ccc(Cl)cc2)CC1	70.1	n
CCN(CC)C(=O)COc1ccc(-c2nnc(NCc3ccccc3)c3ccccc23)cc1	99	n
COc1ccc(OC)c(C2N(c3cc(C)on3)C(=O)C3CCCN32)c1 (centres undefined)	n	n
Cc1scc2nc(C(=O)NCc3ccc(F)cc3)nc(N3CCCC3)c12	81	n
N#Cc1c(Cl)cccc1NCc1cccs1	x	n
CCOc1cccc2c1OC(c1ccc(F)c(F)c1)N1N=C(c3ccco3)CC21 (centres undefined)	n	n
O=C(CSc1nc2sc3c(c2c(=O)n1-c1ccccc1)CCCC3)c1cccs1	n	n
COc1cccc2sc(Nc3nnc(-c4cccs4)o3)nc12	76	n
COc1ccc(CCNC(=O)CC23CC4CC(C2)CC(c2ccccc2)(C4)C3)cc1OC	n	n
Cc1cc(C)cc(-n2c(CN3CCN(C(=O)NCc4ccco4)CC3)nc3cccnc32)c1	n	n
O=C(NCCCc1ccccc1)c1ccc2c(c1)nc1n2CCCCC1	n	n
